Out of some 68,000 compounds screened, about 2,700 (4%) showed an effect of 50% or more. The list comes from a sample in which strong results are over-represented; it also holds similar structures and randomly drawn compounds.
Test system: Plasmodium berghei
Assay: Screen against P. berghei liver stage (PbLuc), transformed with Luciferase, at 2uM
Format: functional, HepG2
Conditions: tested at 2 uM

SMILES	INHIBITION
CCN1CCN(C)C2(CCN(C(=O)CC(F)(F)F)CC2)C1=O	-2.81%
CC(C)N1CC[C@H]2[C@H](C[C@@H](Cn3cccn3)N2c2nccs2)C1	34.42%
Cc1noc(C)c1CCC(=O)Nc1ccn(C)n1	-7.68%
Cc1ccccc1CN(CCN(C)C)Cc1ccc(O)c(C(=O)O)c1	56.76%
CC(c1ccco1)N(C)C(=O)NCCOc1ccc(C#N)cc1 (stereo unspecified)	-6.73%
CC(CNC(=O)c1ccncc1F)Oc1ccc(F)cc1 (stereo unspecified)	23.79%
CC(C)(C#N)CCCS(=O)(=O)c1nccn1-c1cccc(F)c1	19.33%
CCN(CCc1nc2cc(C)ccc2[nH]1)C(=O)[C@@H](N)Cc1c[nH]cn1	-2.23%
Cc1ccc(Cl)cc1NC(=O)C1CSc2ncc(C)c(=O)n2C1 (stereo unspecified)	61.06%
CCCc1ccc(C(=O)N2Cc3c(Cn4ccnc4)nn(C)c3C2)cc1	1.81%
O=C(c1ccc2ccccc2c1)C1CCCN(C(=O)Cn2cnnn2)C1 (stereo unspecified)	56.38%
Cc1ccc(-n2nnc(C(=O)NC(C)C)c2C2CC2)cc1	82.5%
Cc1ccc(C(=O)N2CC(C(N)=O)O[C@H](C)C2)c(F)c1 (stereo partly specified)	-41.96%
CC(C)Nc1nc(-c2ccccc2)nc2c1CCN(C(=O)CC#N)CC2	27.22%
CCc1nc(C2CCCN(C(=O)c3ccc(Cl)cc3)C2)no1 (stereo unspecified)	9.82%
CC1(C)CC1(C(=O)N1CC(c2cccnc2)C1)c1ccccc1F (stereo unspecified)	14.82%
CC(C(=O)NCCc1cccs1)N1CCC(n2ccnc2)CC1 (stereo unspecified)	-22.69%
O=C(NCCn1ccnc1)N1CCCC1c1ccncc1 (stereo unspecified)	53.33%
O=C1CO[C@@H]2CN(S(=O)(=O)c3ccccc3)C[C@H]2N1CC1CC1	-30.12%
O=C(c1cncc(NCC2COc3ccccc3C2)n1)N1CCOCC1 (stereo unspecified)	10.77%
Cc1ccc(N(CC(=O)c2ccc(Br)cc2)C2=NCCCCC2)cc1	-13.56%
COc1ccccc1C(=O)Nc1ccc(OC2CCN(C)CC2)cc1	56.93%

SMILES	INHIBITION
Cn1cccc1CN1CCC2(CCCN(C(=O)Cc3cccnc3)C2)C1 (stereo unspecified)	-4.92%
COCc1csc(NC(=O)NCc2ccsc2)n1	-21.99%
COCCNC(=O)C1CN(Cc2csc(C)n2)Cc2ccnn2C1 (stereo unspecified)	47.54%
O=C(CCO)N1C[C@H]2CN(c3ccccc3)C(=O)[C@H]2C1	54.01%
CCNC(=O)c1cnc(Cc2ccc(F)cc2)s1	6.55%
CN(CC(=O)N1CCC(COc2ccccc2)CC1)c1cnccn1	52.47%
O=C(NCC1(O)CCSCC1)c1ccoc1	53.61%
CSCCC(NC(N)=O)C(=O)NCc1cnn(-c2ccccc2)c1 (stereo unspecified)	-12.03%
OCC1(O)CCN(Cc2noc(-c3ccccc3)n2)CC1	26.3%
CN(C)C(=O)CN1C[C@H]2CC[C@@H](C1)N(Cc1c(F)cccc1Cl)C2	41.05%
CNC(=O)C1CCN(Cc2cc3c(cc2O)CCC3)CC1	-23.73%
CC(=O)N1CC(C)CN(C(=O)c2cccnc2C)c2ccccc21 (stereo unspecified)	-5.98%
COCCN1CC2(CCCN(C(=O)NCc3ccccc3)C2)CCC1=O (stereo unspecified)	13.53%
CC(OCC1CC1)C(=O)Nc1cccc(C(=O)Nc2ccccn2)c1 (stereo unspecified)	-5.74%
Cc1nn(C)c(C)c1-c1cnc(C2CCCN(C)C2)cn1 (stereo unspecified)	22.81%
COCCNC(=O)C(C)n1nc(-c2ccco2)cc(N)c1=O (stereo unspecified)	54.2%
CC(=O)N1CCO[C@@H]2CN(C(=O)NCc3ccccc3)CC[C@@H]2C1	11.79%
Cn1cc(CN2CCc3ncnc(N4CCOCC4)c3CC2)cn1	-15.83%
CC(C)(CCS(C)(=O)=O)CNc1ccc2ccc(F)cc2n1	50.93%
CC(C)CC(O)C1CCN(C(=O)c2ccc(C(C)C)[nH]c2=O)CC1 (stereo unspecified)	-25.72%
O=S(=O)(N1CCN(CC2CC2)CC1)N1CCCC1c1ccco1 (stereo unspecified)	-20.95%
CC(=O)N1CCCN(C(=O)NCc2cc[nH]n2)CC1	-27.69%

SMILES	INHIBITION
CC(C)OCC(=O)N1CCCN(Cc2ccc(C#N)cc2)CC1	2.08%
N#Cc1ccc(NCc2cccc(OCC3CCCO3)c2)nc1 (stereo unspecified)	42.35%
Cc1cc(C)cc(N2CCN(Cc3cccc(CCN)c3)CC2=O)c1	10.92%
Cc1n[nH]c(C)c1NC(=O)CN1CCCC1c1noc(C(C)C)n1 (stereo unspecified)	15.28%
Cc1nn(C)c(N(C)C)c1CNC(C)COc1cccc(F)c1 (stereo unspecified)	34.83%
COCCc1noc(CN(C)c2cc(C)ncn2)n1	41.63%
N#Cc1ccc(N2CCN(c3cnccn3)CC2)c(C(F)(F)F)c1	-22.24%
COc1ccc2c(OCC(=O)NC(C)(C)C)ccnc2c1	-3.8%
COc1ncccc1CNCc1c(C)nn(C)c1N1CCOCC1	40.24%
Cc1cccc(C)c1OCC(=O)N1CCOCC1c1ncon1 (stereo unspecified)	29.54%
O=S(=O)(Cc1ccc(F)c(Cl)c1)NC(CO)c1ccco1 (stereo unspecified)	26.62%
COC(=O)N1CCC(Oc2ccc(C(=O)NCCN(C)C)cc2Cl)CC1	30.62%
CCCc1n[nH]c(C2CN(C(=O)CCCn3ccnc3C)CCO2)n1 (stereo unspecified)	-15.07%
COCCN1C[C@H]2CN(C(=O)NCc3ccccc3)CCN2C1=O	14.21%
COCCN1C(=O)[C@@H]2CC[C@H]1CN(c1ncccn1)C2	57.34%
O=C(C1CCCO1)N1CCC(n2cc(-c3ccsc3)nn2)CC1 (stereo unspecified)	7.67%
CCCS(=O)(=O)N1CCC2(CCN(Cc3cccc(F)c3)C2=O)C1 (stereo unspecified)	-25.61%
O=C(Nc1ccc(-c2csnn2)cc1)N1CCC(N2CCCC2)C1 (stereo unspecified)	-55.13%
Cc1cccc(S(=O)(=O)N2C[C@@H]3C[C@H](C(=O)NC4CCC4)[C@H](C2)O3)c1	12.57%
CN1CCC2(CC1)CN(C(=O)c1cccnc1)Cc1ccccc12	-19.51%
CSCCCN1CCCC1c1noc(C(C)C)n1 (stereo unspecified)	5.05%
Cc1noc(-c2ccc(N3CCCC(C(=O)c4nccn4C)C3)nc2)n1 (stereo unspecified)	58.53%

SMILES	INHIBITION
Cn1cc(CN2CCCC23CCN(C(=O)c2cccn2C)CC3)cn1	1.42%
CN1CCCCC1c1ncc2c(n1)CCN(Cc1ccc(Cl)c(F)c1)C2 (stereo unspecified)	56.99%
Cn1ncc2c1CCCC2NCc1ccc(Cl)s1 (stereo unspecified)	-21.31%
CCCN(Cc1cccc(OCCO)c1)Cc1ccccc1OC	-135.42%
C=C(C)COc1ccccc1C(=O)NCCCc1nnn[nH]1	-24.7%
Cc1ccc(CNC(=O)N(Cc2ccccc2F)C2CC2)cn1	70.41%
Cc1cc(C)n(C2CCCN(C(=O)CCNc3ncccn3)C2)n1 (stereo unspecified)	70.27%
O=C(c1nc(COc2ccc3c(c2)OCO3)no1)N1CCCC1	2.41%
Cc1cc(CN2CCCC2c2c(C)nn(C)c2Cl)on1 (stereo unspecified)	-50.23%
Cc1cc(C(=O)N2CCC3(C2)CN(c2ccsc2)C(=O)CN3C)[nH]n1 (stereo unspecified)	13.04%
COc1cccc(OC)c1C(C(=O)O)N(C)Cc1c(C)n[nH]c1C (stereo unspecified)	17.2%
CCCNC(=O)CN1CCOC(CC)C1 (stereo unspecified)	60.52%
COc1cccc(-c2noc(C3CCN(Cc4ccncc4)C3)n2)c1 (stereo unspecified)	-22.79%
CC(=O)N1CCN(c2ccc3ccc(C(=O)NC4CCCC4)cn23)CC1	-7.41%
O=C(NCCc1ccncc1)C1CCN(Cc2ccco2)CC1	-0.55%
COc1cc2c(nn1)CCN(Cc1noc(-c3ccccc3)n1)C2	0.12%
O=C(CC[C@@H]1CCCN2CCCC[C@H]12)NCCc1cc(O)ncn1	-20.38%
Cc1noc(C)c1CN1CC[C@@H]2O[C@@H](COCC(C)C)CC[C@@H]21	13.87%
Cc1ccc(CN2CCN(c3ncccc3Cl)CC2CCO)cc1 (stereo unspecified)	-87.47%
COc1cccc(S(=O)(=O)NC(=O)CC2CCCC2)c1	14.02%
Cc1cc2nc(CO[C@H]3CN(C4CCN(C)CC4)C[C@H]3F)[nH]c2cc1C	50.7%
Cc1nc(N2CCCC2)nc2c1CCN(Cc1nccn1C)CC2	9.98%

SMILES	INHIBITION
Cc1nc(N2CCN3CCCCC3C2)nc2cc(S(C)(=O)=O)ccc12 (stereo unspecified)	-15.11%
CN1CCN(Cc2nnc(C3CCN(CC4CC4)CC3)n2C)CC1	-0.04%
CCN(C)c1ncnc2c1CCN(Cc1ccc(OC)cc1)CC2	7.86%
O=C(c1cscn1)N1CCN2C[C@H](OCc3cccnc3)C[C@H]2C1	50.12%
Cc1ccccc1N1CCCN(c2ccncn2)CC1	53.45%
COC(=O)[C@@H]1Cc2ncn(C)c2CN1S(=O)(=O)c1ccc(OC)cc1	47.42%
CN1CC(=O)N(c2ccccc2)CC12CCN(CC1CC1)C2 (stereo unspecified)	-8.23%
CC(C)N1CCC2(CC1)CC(CC(N)=O)c1ccc(F)cc12 (stereo unspecified)	-94.52%
O=C(Cc1ccon1)NC1CCCN(c2ccccc2F)C1=O (stereo unspecified)	28.73%
COc1ccc(OCc2cc(C(=O)N3CCC(O)CC3)n[nH]2)c(Cl)c1	8.57%
COCCNC(=O)Nc1ccc(-c2nc(C(C)C)no2)cc1	58.53%
CC1Oc2c(cccc2C(=O)N2CCN(CC(C)(C)O)CC2)NC1=O (stereo unspecified)	-34.12%
Cc1cnn(C2CCCN(C(=O)Cc3ccc4c(c3)CCO4)C2)c1 (stereo unspecified)	11.95%
COc1nccc(N2CC[C@H](CO)[C@@H](O)C2)c1C#N	5.38%
O=C(NCCNc1ncccn1)C1CC(=O)N(CC2CC2)C1 (stereo unspecified)	4.96%
c1cncc(C2COC3(CCN(Cc4ccsc4)CC3)C2)c1 (stereo unspecified)	32.85%
O=C(NCc1ccco1)N1CCN(Cc2ccc3c(c2)CCO3)CC1	9.17%
CC(=O)Nc1cnc(Oc2ccccc2F)nc1	8.41%

— ChEMBL document CHEMBL4513216, “Probing the Open Global Health Chemical Diversity Library for Multistage-Active Starting Points for Next-Generation Antimalarials” (ACS Infect Dis, 2020)
